Data reported in PubChem BioAssay (NCI).
Several values for one entry are separate records, joined by “and”; a condition that tells them apart may be missing. Identical values can stand only once. This is part of a sample that, as a whole, favours compounds with a hit. Of some 83,000 tested, about 20% had one in any assay.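 Note: values are percent growth. 100 is the growth of untreated cells, values between 100 and 0 indicate rising inhibition; between -100 and 0 indicates cell death.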 Activity calls are given as the source filed them. The calls were made as follows: active = growth percent below 10; inactive = the rest.

What follows are compounds tested on HL-60(TB) leukemia (assay: NCI-60 one-dose screen, 48 h (100 = growth as untreated, 0 = no growth, -100 = all killed)). Conditions: 10 µM unless noted.

Row | SMILES | growth
1 | COC(=O)CNC(=O)C(=O)c1c(O)c(O)c(C(C)C)c2cc(C)c(-c3c(C)cc4c(C(C)C)c(O)c(O)c(C(=O)C(=O)NCC(=O)OC)c4c3O)c(O)c12 | 24.6% (inactive)
2 | O=C(Nc1ccc(Br)cc1)Nc1ccccc1Cl | 70.7% (inactive)
3 | CN(Cc1ccccc1)c1nc(Cl)c(C2CC(c3ccc(Cl)cc3)=Cc3[nH][nH]c(=O)c32)s1 (centres undefined) | 104% (inactive)
4 | CC1=Nc2cnc(Nc3ccc(OCCN4CCCC4)cc3)nc2Nc2ccccc21 | 76.4% (inactive)
5 | CCOC(=O)N1CCN(CCCCl)CC1 | 85.6% (inactive)
6 | Cc1ccc2nc3ccccc3c(NCc3ccccc3)c2c1 | 40.6% (inactive)
7 | CC(C)N(CCOc1cccc(-c2nc3sccn3c2-c2ccnc(S(C)(=O)=O)n2)c1)C(C)C | 80.8% (inactive)
8 | O=Nc1c(O)ccc2ccccc12 | -26.3% (active) and 74% (inactive)
9 | COc1cc(CNCCN2C(=O)c3ccc4c5c(ccc(c35)C2=O)C(=O)N(CCNCc2cc(OC)c(OC)c(OC)c2)C4=O)cc(OC)c1OC | -48.7% (active)
10 | COc1cc(-c2csc(NC(=O)Nc3ccc(Cl)cc3Cl)n2)cc(OC)c1OC | 17% (inactive)
11 | O=C(Nc1ccc(C2=NCCCN2)cc1)Nc1ccc(C2=NCCCN2)cc1 | 87.4% (inactive)
12 | O=C(Nc1cccc(-c2cccc(F)c2)c1)C1CCN(Cc2cccc3cccnc23)CC1 | 28% (inactive)
13 | OB(O)c1cccc(-c2nc3ccc4[nH]ncc4c3c3c2CCCC3)c1 | 32.6% (inactive)
14 | CCCCC(=O)Nc1ncc(Cc2ccc(Cl)cc2)s1 | 66.1% (inactive)
